Over roughly 140,000 sequences, “enrichment ratio after two sorts for PhoP signalling” has its median near 0; the highest 2% begin near 11. The sample holds the highest values, similar sequences and a random draw of the others, so the mix is not that of the screen.

B1: PhoQ; a variant is named by its letters at X, in order, P23837 (parent)
chain: MKKLLRLFFPLSLRVRFLLATAAVVLVLSLAYGMVALIGYSVSFDKTTFRLLRGESNLFYTLAKWENNKLHVELPENIDKQSPTMTLIYDENGQLLWAQRDVPWLMKMIQPDWLKSNGFHEIEADVNDTSLLLSGDHSIQQQLQEVREDDDDAEMTHSVAVNVYPATSRMPKLTIVVVDTIPVELKSSYMVWSWFIYVLSANLLLVIPLLWVAAWWSLRPIEALAKEVRELEEHNRELLNPATTRELTSLVRNLNRLLKSERERYDKYRTTLTDLTHSLKTPLXXLQXXLRSLRSEKMSVSDAEPVMLEQISRISQQIGYYLHRASMRGGTLLSRELHPVAPLLDNLTSALNKVYQRKGVNISLDISPEISFVGEQNDFVEVMGNVLDNACKYCLEFVEISARQTDEHLYIVVEDDGPGIPLSKREVIFDRGQRVDTLRPGQGVGLAVAREITEQYEGKIVAGESMLGGARMEVIFGRQHSAPKDE

Variants of B1 are the subject of the assay. Kind of assay: enrichment ratio after two sorts for PhoP signalling (ratio (wild type AVST 3.29)); higher = more functional. As to conditions: with PhoP (E. coli).
Consider IRDH, for which the enrichment ratio was not above 0.25.
With EIET the figure was not above 0.25.
As for MPTT, the enrichment ratio was not above 0.25.
With KEKC the figure was not above 0.25; with VMIT, not above 0.25.
IQVQ: the enrichment ratio was not above 0.25.
Take LAQG: the enrichment ratio was not above 0.25.
With NVSG the figure was not above 0.25; with TQMQ, 24.2.
Take KSQG: the enrichment ratio was not above 0.25.
In the case of PVSG, the enrichment ratio was not above 0.25.
As for WQVQ, the figure is not above 0.25.
In the case of TQSG, the enrichment ratio stood at 22.2.
Turning to TQVQ, the enrichment ratio is 13.8.
In the case of TQQG, the enrichment ratio was determined as 16.8.
As for IQMQ, the enrichment ratio is not above 0.25.
Consider TQMI, for which the enrichment ratio was 6.9.
With GHDF, the enrichment ratio is not above 0.25.
Turning to PFFG, the enrichment ratio is not above 0.25.
As for QSAN, the figure is not above 0.25; as for HQRF, not above 0.25; as for YLKI, not above 0.25.
In the case of YYVE, the enrichment ratio is not above 0.25.
As for YDMW, the figure is not above 0.25; as for QNMD, not above 0.25; as for NQMA, not above 0.25.
For SQMA, the enrichment ratio came to 8.75.
As for KQAG, the figure is not above 0.25.
In the case of TQMV, the enrichment ratio is 7.29.
Take TQQR: the enrichment ratio is not above 0.25.
With WQAG the figure was not above 0.25; with TQMA, 12.7; with TQAG, 28.2.
With TQMG the figure was 32.5; with EPSH, not above 0.25; with CFVH, not above 0.25.
For the variant RDRE, the enrichment ratio was not above 0.25.
In the case of NQHC, the enrichment ratio was not above 0.25.
For RVAA, the enrichment ratio was not above 0.25.
As to LDQA, the enrichment ratio is not above 0.25.
Turning to KQLN, the enrichment ratio was not above 0.25.
Regarding TQEN, the enrichment ratio was not above 0.25.
In the case of NVTN, the enrichment ratio is not above 0.25.
FQFN: the enrichment ratio was not above 0.25.
Take DWTN: the enrichment ratio was not above 0.25.
For the variant TQLN, the enrichment ratio stood at 13.2.
EQLN: the enrichment ratio is not above 0.25.
On to TQWN, for which the enrichment ratio amounted to 10.1.
Take NQFN: the enrichment ratio was not above 0.25.
Take TQFN: the enrichment ratio is 14.2.
In the case of TQTN, the enrichment ratio is 15.4.
TQQN: the enrichment ratio is 14.8.
In the case of VGED, the enrichment ratio was not above 0.25.
Turning to FPIP, the enrichment ratio is not above 0.25.
For WVYL, the enrichment ratio is not above 0.25.
With IRTL, the enrichment ratio was not above 0.25.
Turning to EQCN, the enrichment ratio was not above 0.25.
TQCN: the enrichment ratio turned out to be 24.9.
In the case of NQCN, the enrichment ratio was not above 0.25.
With YYPA the figure was not above 0.25.
DFPF: the enrichment ratio was not above 0.25.
In the case of YTGA, the enrichment ratio was not above 0.25.
TTGA: the enrichment ratio came to 12.6.
ITGA: the enrichment ratio is not above 0.25.
Regarding TGMA, the enrichment ratio stood at 26.1.
Take NHMA: the enrichment ratio is 16.2.
Take NEMA: the enrichment ratio was not above 0.25.
As for WIMA, the figure is not above 0.25.
With RGMA the figure was not above 0.25; with TTMA, 13.4.
For THMA, the enrichment ratio amounted to 6.15.
For the variant GGMA, the enrichment ratio was not above 0.25.
Turning to YTMA, the enrichment ratio is not above 0.25.
Regarding LFNF, the enrichment ratio is not above 0.25.
Turning to DMIQ, the enrichment ratio is not above 0.25.
LEWL: the enrichment ratio is not above 0.25.
As for ADCH, the enrichment ratio stood at 9.13.
Regarding GPHV, the enrichment ratio is not above 0.25.
Take TGWN: the enrichment ratio was not above 0.25.
As to PMPR, the enrichment ratio was not above 0.25.
As for KQFD, the figure is not above 0.25.
As to WFVI, the enrichment ratio was not above 0.25.
As for RFQA, the figure is not above 0.25; as for VHFG, not above 0.25.
Consider EVCW, for which the enrichment ratio was not above 0.25.
Regarding AIMA, the enrichment ratio is 12.1.
As for AHMA, the enrichment ratio was not above 0.25.
Consider ATMA, for which the enrichment ratio came to 1.82.
In the case of EPIW, the enrichment ratio was not above 0.25.
With NQNT the figure was not above 0.25; with SSLS, 11.4.
With SSLA, the enrichment ratio came to 7.43.
Regarding SSLT, the enrichment ratio was 12.
With KSVT, the enrichment ratio is not above 0.25.
With SSAT, the enrichment ratio was determined as 8.03.
For the variant SSLK, the enrichment ratio was 5.98.
In the case of STVT, the enrichment ratio came to 0.835.
Regarding SSNT, the enrichment ratio was not above 0.25.
Turning to SSVT, the enrichment ratio came to 14.6.
As for HWNL, the enrichment ratio was not above 0.25.
Turning to QGSH, the enrichment ratio is 9.79.
As for TMLT, the enrichment ratio came out at 1.84.
Take HPCD: the enrichment ratio is not above 0.25.
With SSRS, the enrichment ratio was not above 0.25.
For HMWA, the enrichment ratio was not above 0.25.
With LPNW, the enrichment ratio came to 0.366.
In the case of QQHW, the enrichment ratio was not above 0.25.
THTR: the enrichment ratio is not above 0.25.
With WQLH the figure was not above 0.25; with AQLH, 13.8; with AHLH, not above 0.25.
KKLH: the enrichment ratio is not above 0.25.
As for AKLH, the enrichment ratio is 14.6.
Regarding CQLH, the enrichment ratio is 27.9.
As for MKLH, the figure is not above 0.25; as for HKLH, not above 0.25.
In the case of HQLH, the enrichment ratio is not above 0.25.
As to TPLH, the enrichment ratio is not above 0.25.
Regarding RQLH, the enrichment ratio is not above 0.25.
Take TKLH: the enrichment ratio was found to be 11.9.
For the variant PTHK, the enrichment ratio is not above 0.25.
As for EMCT, the enrichment ratio is not above 0.25.
On to CHLM, for which the enrichment ratio was not above 0.25.
With QVLK the figure was not above 0.25; with NHYM, not above 0.25; with SMGG, 1.44.
Consider SMCK, for which the enrichment ratio was found to be 9.85.
Regarding SMCI, the enrichment ratio was 14.3.
For the variant KYAQ, the enrichment ratio is not above 0.25.
With SMAQ, the enrichment ratio amounted to 15.5.
With SMHP, the enrichment ratio is not above 0.25.
Regarding MMCY, the enrichment ratio is not above 0.25.
Take SMGQ: the enrichment ratio is 11.7.
As for SLCY, the enrichment ratio stood at 2.99.
As for KMAQ, the figure is not above 0.25.
On to SMCS, for which the enrichment ratio worked out at 10.4.
Consider SMCY, for which the enrichment ratio amounted to 11.6.
For GSEH, the enrichment ratio is not above 0.25.
IYMF: the enrichment ratio was not above 0.25.
Turning to IKKL, the enrichment ratio is not above 0.25.
TQFP: the enrichment ratio was not above 0.25.
Regarding KGRD, the enrichment ratio is not above 0.25.
As to LVLT, the enrichment ratio is not above 0.25.
Regarding VGSS, the enrichment ratio was not above 0.25.
On to WDDM, for which the enrichment ratio was not above 0.25.
With GMHA, the enrichment ratio was not above 0.25.
With SMPM the figure was not above 0.25; with SMCL, 16.6.
With SMTM, the enrichment ratio was found to be 14.9.
As for SMSA, the figure is 14.6; as for SMME, 14.6.
On to SMWM, for which the enrichment ratio is not above 0.25.
For SMPL, the enrichment ratio is not above 0.25.
With SMMD the figure was not above 0.25; with SMSQ, 11.1.
For SMGL, the enrichment ratio came out at 5.54.
Turning to SMSH, the enrichment ratio amounted to 9.89.
Consider SMMY, for which the enrichment ratio was 2.28.
As for LSHR, the enrichment ratio was not above 0.25.
As for KFYP, the figure is not above 0.25.
For the variant KYSQ, the enrichment ratio was not above 0.25.
With KEDF the figure was not above 0.25; with HKIL, not above 0.25; with EQYF, not above 0.25.
Take DLKR: the enrichment ratio is not above 0.25.
IPGP: the enrichment ratio is not above 0.25.
Consider FPRY, for which the enrichment ratio is not above 0.25.
In the case of GVMQ, the enrichment ratio stood at 5.97.
Consider SLCW, for which the enrichment ratio amounted to 0.501.
For the variant SMCA, the enrichment ratio worked out at 15.3.
Regarding SMGS, the enrichment ratio turned out to be 1.09.
Consider SMPA, for which the enrichment ratio is not above 0.25.
With SMTA, the enrichment ratio was found to be 11.8.
Take SMCE: the enrichment ratio was found to be 11.7.
Take SMCW: the enrichment ratio stood at 19.6.
In the case of SMIE, the enrichment ratio was not above 0.25.
Take SMWI: the enrichment ratio was not above 0.25.
On to SMPE, for which the enrichment ratio worked out at 0.359.
SMPI: the enrichment ratio amounted to 1.09.
In the case of SNCW, the enrichment ratio stood at 10.3.
For the variant AKLD, the enrichment ratio was not above 0.25.
Turning to VWSC, the enrichment ratio was not above 0.25.
SVVD: the enrichment ratio is not above 0.25.
With RVNR, the enrichment ratio is not above 0.25.
For the variant KMAE, the enrichment ratio was not above 0.25.
Turning to SMAV, the enrichment ratio stood at 5.92.
As for SMAE, the figure is 25.2; as for SMSK, 2.79; as for SMSI, 12.9.
On to SMSR, for which the enrichment ratio was not above 0.25.
For HLVA, the enrichment ratio was not above 0.25.
For AQPM, the enrichment ratio was not above 0.25.
As to RVFT, the enrichment ratio was not above 0.25.
Turning to NAGS, the enrichment ratio was not above 0.25.
Consider RQQG, for which the enrichment ratio was not above 0.25.

The values are drawn from a collection of fitness landscapes (doi:10.1126/science.1257360).
